# Assay results as given in PubChem BioAssay (NCATS).
# Records with an inconclusive call do not appear. Entries that show only a call come without a potency. Values without a mark were called inactive. Calls of active or inactive are those of the source. Calls come from the whole dose curve; as a rule, active = well fitted curve in the direction sought with a large enough effect; inconclusive = small, poorly fitted or top-dose-only effect, or another doubt; inactive = no such curve, though single readings can be large; an effect the other way counts as inactive or inconclusive.
# Assays:
# [1] = target: Aldehyde dehydrogenase, mitochondrial (Homo sapiens) (UniProt P05091); experiment: qHTS for Inhibitors of the Aldehyde Dehydrogenase Family (ALDH2) Primary screen (AID 2061308); conditions: ALDH2 enzyme inhibition qHTS, 1536-well; series mostly up to 56 µM; note: nearly all actives have a fitted effect of over 55% in size
# [2] = target: Retinaldehyde dehydrogenase 3 (Homo sapiens) (UniProt P47895); experiment: qHTS for Inhibitors of the Aldehyde Dehydrogenase Family (ALDH1A3) Primary screen (AID 2061315); conditions: ALDH inhibition qHTS; series mostly up to 56 µM
SMILES,Potency [1],Potency [2],"activity change, negative = inhibition [1]","activity change, negative = inhibition [2]"
Cc1cc2c(s1)c1cnn(Cc3ccc(SC(F)(F)F)cc3)c(=O)c1n2C,inactive,inactive,,
CCCCNc1nc(C)nc2c1nc(-c1ccccc1)n2CCCN1CCCCC1C (stereo not drawn),inactive,inactive,,
C[C@@H]1O[C@@H](O[C@@H]2[C@@H](O)[C@H](O[C@H]3CC[C@@]4(C)C(CC[C@]5(C)C4CC=C4[C@@H]6CC(C)(C)CC[C@]6(C(=O)O[C@@H]6O[C@H](CO)[C@@H](O)[C@H](O)[C@H]6O)CC[C@]45C)C3(C)C)O[C@H](C(=O)O)[C@H]2O)[C@H](O)[C@H](O)[C@H]1O (stereo partly drawn),inactive,inactive,,
Cn1ncc(Cl)c1C1N=C(Nc2nc3ccccc3o2)NC2=C1C(=O)CCC2 (stereo not drawn),inactive,inactive,,
O=S(=O)(NCCNc1nc(-c2ccco2)nc2ccccc12)c1ccccc1,inactive,inactive,,
CCOc1ccc(CCNC(=O)c2ccc(C3(C(F)(F)F)N=N3)cc2)cc1OCC,inactive,inactive,,
O=C(Nc1ccc2ccccc2c1)Nc1nnc(-c2ccc(O)cc2)s1,inactive,inactive,,
CC(C)Nc1cccc(S(=O)(=O)N2CCCN(S(=O)(=O)c3ccc4c(c3)OCCO4)CC2)c1,inactive,inactive,,
C=C1C(=O)OC2CC3(C)C(CC12)C(C)=CC(O)C3OC(C)=O (stereo not drawn),inactive,inactive,,
C=CCNc1oc(C2CCCC2)nc1C#N,inactive,inactive,,
CCCn1c(-c2ccc(F)cc2)nc2c(N3CCCN(Cc4ccccc4)CC3)nc(C)nc21,inactive,inactive,,
O=C(Nc1ccc2ccccc2c1)Nc1cccc(-c2ccncc2)n1,inactive,inactive,,
Cc1ccc(Cn2ncc3c4sc(C)cc4n(C)c3c2=O)c(C)c1,inactive,inactive,,
CCCCCNc1oc(-c2cccc3ccccc23)nc1C#N,inactive,inactive,,
N#Cc1nc(Nc2cc(Cl)cc(Cl)c2)nc(NC2CCCC2)n1,inactive,inactive,,
Cc1ccc(OCCn2c(CCNC(=O)c3ccc(Br)o3)nc3ccccc32)cc1,inactive,inactive,,
O=C(Nc1ncc(-c2ccccc2)s1)c1ccc(-c2cccc([N+](=O)[O-])c2)o1,inactive,inactive,,

SMILES,Potency [1],Potency [2],"activity change, negative = inhibition [1]","activity change, negative = inhibition [2]"
COc1ccc2nc(-c3ccccc3OC)sc2c1,inactive,inactive,,
CN(Cc1nccs1)S(=O)(=O)c1ccc(Nc2nc(-c3ccccc3)cs2)cc1,inactive,inactive,,
CC(=O)c1ccc(N2CCN(S(=O)(=O)c3ccc4c(c3)CCC(=O)N4)CC2)cc1,inactive,inactive,,
CC(=O)O[C@H]1CC(C)(C)CC2[C@]13CO[C@@]21CCC2[C@@]4(C)CC[C@H](O[C@@H]5OC[C@H](O[C@@H]6O[C@H](CO)[C@@H](O)[C@H](O)[C@H]6O[C@@H]6OC[C@@H](O[C@@H]7O[C@H](CO)[C@@H](O)[C@H](O)[C@H]7O)[C@H](O)[C@H]6O)[C@H](O)[C@H]5O[C@@H]5O[C@H](CO)[C@@H](O)[C@H](O)[C@H]5O)[C@@](C)(CO)C4CC[C@@]2(C)[C@]1(C)C[C@H]3O (stereo partly drawn),,,0.34% [at 11.2 µM],11.1% [at 11.2 µM]
Cc1ccc(OCCn2c(CCNC(=O)c3ccccc3Br)nc3ccccc32)cc1,inactive,inactive,,
O=S(=O)(c1ccc(O)c2ncccc12)N1CCCCC1,inactive,inactive,,
Cc1cnc(-c2ccccc2C(C)O)nc1NCc1ccc(-c2cccnc2)cc1 (stereo not drawn),inactive,inactive,,
CC(C)(C)n1nc(Cc2cccc([N+](=O)[O-])c2)c2c(N)ncnc21,inactive,inactive,,
COc1cc(-c2ccc3ncnc(N(C)Cc4csc(C)n4)c3c2)cc(OC)c1OC,inactive,inactive,,
COc1ccc(OC)c(-c2nnc3n2N=C(c2c(OC)cccc2OC)CS3)c1,inactive,inactive,,
Cc1cc(-c2ccccc2)n2ncc(C(=O)Nc3ccc(Cl)c(Cl)c3)c2n1,inactive,inactive,,
CCn1cnc2c(Nc3ccc(CCC(=O)N=C(N)N)cc3)nc(C#N)nc21,inactive,inactive,,
CC(C)c1ccccc1-c1nc2c(c(NCc3ccc(-c4cccnc4)cc3)n1)CNC2,inactive,inactive,,
COc1ccc(N2C(=O)c3ccccc3C2=O)cc1,inactive,inactive,,
COc1ccc(C2NC(=O)c3ccccc3N2)cc1COc1c(C)cc(NC(C)=O)cc1C (stereo not drawn),inactive,inactive,,
Cc1ccc(OCCn2c(CCNC(=O)c3ccsc3)nc3ccccc32)cc1,inactive,inactive,,
Cc1ccc(NC(=O)c2cnn3c(-c4ccccc4)cc(C)nc23)cc1,inactive,inactive,,
